High-throughput results: PubChem, several laboratories
HSF1 inh: HSF1 inhibition. hit rate 0.77% among 300,000. AID 2098. activity change, negative = inhibition, % at 7.5 µM (by protocol). NIH3T3-HGL HSE-luciferase, MG132-induced, luminescence 8 h; stronger effect = lower value;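 active = more than half of replicate wells show activity change below -50%, luminescence cut by over half; inconclusive = some wells, but at most half, below -50%; inactive = no replicate well below -50%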;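 note: luciferase reports HSF-1 transcriptional activity via heat shock element; 0% = median of DMSO wells and -100% = zero luminescence signal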
TLR4 MyD88 comp: blocks binding of human TLR4 to MyD88; HeLa CL3-4 TLR4/MyD88 BLA complementation, FRET ratio; inhibition, % at 8.4 µM; hit rate 0.18% among 200,000; AID 861; in the data active = inhibition above about 25%;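 note: 0% = vehicle and 100% = reference inhibitor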
NOD2-RIPK2 inh: inhibitors of human NOD2-RIPK2 interaction | O43353 | CHO BLA complementation NOD2-RIPK2, CCF4 ratio | inhibition, % at 4.98 µM | hit rate 0.38% among 360,000 | AID 624267; in the data active = inhibition above about 21%;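 note: 0% = vehicle only and 100% = reference blocker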
TLR9-MyD88 inh: inhibitors of human TLR9-MyD88 binding; hit rate 0.21% among 340,000; CHO BLA complementation TLR9-MyD88, CCF4 FRET ratio; AID 504734; inhibition, % at 4.98 µM;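 active = inhibition above the mean over all tested compounds plus 3 SD, cut at about 21% in these data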;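 note: 0% = DMSO only wells and 100% = clavulanate BLA inhibitor control wells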
HSF1 activator: increases HSF-1 driven luciferase reporter signal; NIH3T3-HGL HSF-1 luciferase reporter, MG132, 8 h; 100% = twice DMSO control signal; hit rate 1.7% among 300,000; activation, % at 9 µM;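 active = mean replicate activation of at least 50% with a set share of replicates each reaching 50%; inconclusive = only one of those two conditions met; inactive = mean below 50% and too few replicates reaching it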;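 note: 0% = median of the neutral control wells and 100% = twice that signal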
The depositor's hits bear a star; ? = inconclusive; . = no result given. Only some compounds are listed: those with a hit (about 2.4% of all), similar ones and a draw of the others.

SMILES	HSF1 inh	TLR4 MyD88 comp	NOD2-RIPK2 inh	TLR9-MyD88 inh	HSF1 activator
O=C(Nc1ccc2c(c1)OCCO2)N1CCN(c2ccccc2)CC1	-56.9*	-1.5	0.6	-0.3	-59.4
COc1ccc2c(COC(=O)CCS(=O)(=O)c3ccc(C)cc3)cc(=O)oc2c1	-73.3*	.	-2.0	-4.1	-78.9
COc1ccccc1C(=O)Nc1nc2ccccc2[nH]1	-83.0*	.	-10.0	4.1	-85.7
O=C(CNS(=O)(=O)c1ccccc1)OCC(=O)c1c[nH]c2ccccc12	.	.	-0.5	-2.3	.
Fc1ccccc1N1CCN(Cc2nc(-c3ccccc3)no2)CC1	-2.6	-9.2	0.9	3.4	-13.1
Cc1c(/C=N/NC(=O)c2ccc(Br)o2)cnn1C	21.2	.	-1.8	.	60.8*
Cc1ccccc1CC1(CO)CCCN(C(=O)c2ccccc2Cl)C1 (centres undefined)	12.1	3.9	8.4	0.4	54.7*
CN(C)c1nc(N)c(C#N)c(C#N)c1C#N	.	.	-12.5	-5.6	.
CC(=O)c1cc2cccc(OC3(C)CCN(Cc4ccc5ccccc5c4)C3)c2o1 (centres undefined)	.	.	2.5	.	.
Cc1cccn2c(=O)c3cc(C(=O)NCCc4ccccc4)c(=N)n(Cc4ccco4)c3nc12	22.7	.	7.0	0.7	26.7
CC(=O)Nc1cc[n+](C(C)C(=O)c2ccccc2)cc1 (centres undefined)	-67.8*	.	-6.2	-0.2	-76.0
CN(C(=O)c1ccco1)c1nc(-c2ccccc2)cs1	32.4	.	-4.0	-8.2	75.9*
CC1=C(C(=O)N2CCOCC2)CC(CC(=O)NC2CCCC2)C(=O)N1Cc1ccc(F)cc1 (centres undefined)	.	.	-4.6	1.4	.
Cn1c2ccccc2c2ncn(CCCN3CCOCC3)c(=O)c21	0.1	4.6	4.8	-7.7	-11.9
CCOc1cc(C(=S)N2CCOCC2)ccc1OS(=O)(=O)c1ccccc1	0.6	-9.7	0.1	-12.2	-11.8
COc1ccccc1C(=O)N(CCC1CCCN1C)c1nc2ccccc2s1 (centres undefined)	-71.6*	11.2	2.3	-6.8	-71.1
CCOC(=O)c1cc2occc2n1CC(=O)N1CCCc2ccccc21	-66.3*	6.6	3.6	-0.5	-74.5
O=c1c2ccccc2nnn1COc1ccc(F)cc1Cl	62.0	-7.2	-4.7	3.8	83.7*
COc1ccc(S(=O)(=O)N2CCN(C(=O)c3ccc(=O)[nH]n3)CC2)cc1OC	.	.	0.7	7.9	.
O=C(CN1C(=O)c2ccccc2S1(=O)=O)c1ccc2c(c1)OCCCO2	-87.7*	.	7.0	-7.8	-89.7
CCOc1ccccc1-c1noc(CCCC(=O)NC2CCCCC2)n1	19.8	.	-9.2	-1.7	63.5*
CC1(C(=O)NS(=O)(=O)c2ccc(Cl)cc2)CCN1C(=O)c1ccccc1 (centres undefined)	.	.	-8.1	.	.
O=C1/C(=C/c2ccc([N+](=O)[O-])cc2)C=C(c2ccccc2)N1c1ccc(O)cc1	44.9	-1.4	-8.3	-13.9	94.6*
O=C(Nc1nc2ccccc2[nH]1)c1cccc(F)c1	10.8	.	-1.3	-10.7	41.6
Cc1nc(NCCc2ccc(F)cc2)c(C#N)c(C)c1[N+](=O)[O-]	20.4	-2.7	6.9	-3.5	51.5*
SMILES	HSF1 inh	TLR4 MyD88 comp	NOD2-RIPK2 inh	TLR9-MyD88 inh	HSF1 activator
COc1cc(C(=O)OCC(=O)c2ccccc2)cc2c1OCCO2	.	.	-3.0	-10.9	.
Brc1ccc(COc2cccc3cccnc23)cc1	40.1	.	-9.3	.	64.8*
O=C(c1ccco1)N1CCN(c2ccc([N+](=O)[O-])cc2Cl)CC1	8.5	.	-3.2	-5.8	9.8
CCCC(=O)NC(=S)Nc1ccc(N2CCN(C(=O)c3cccs3)CC2)cc1	-4.9	-1.2	3.1	-2.0	-1.2
O=C(O)C1CC=CCC1C(=O)Nc1ccc2c(c1)OCCO2 (centres undefined)	-62.0*	-8.4	1.9	4.0	-67.7
O=C1C(=O)c2ccc(-c3ccccc3)cc2-c2ccccc21	-95.2*	-5.7	-4.8	8.3	-95.3
COc1ccc(NC(=O)c2ccc([N+](=O)[O-])o2)cc1	43.5	.	6.0	-4.2	64.4*
CC(C)NC(=O)C1(C)CN(S(C)(=O)=O)CC(=O)N1CCCn1ccnc1 (centres undefined)	.	.	0.0	.	.
N=c1nc2n(cc1F)C1OC(CO)C(O)C1O2 (centres undefined)	.	.	-6.6	-7.1	.
CC1=C(C(=O)N(C)C)CC(CC(=O)NCCN2CCOCC2)C(=O)N1Cc1ccc(F)cc1 (centres undefined)	.	.	-2.0	7.9	.
Cc1cc(C)cc(N(CCC#N)C(=O)COC(=O)Cn2[nH]c(=O)c3ccccc3c2=O)c1	.	.	3.9	-1.2	.
COCCNC(=O)CSC1=N/C(=C/c2ccc(Cl)c(Cl)c2)C(=O)N1c1ccccc1F	-60.9*	5.8	-12.3	8.3	-68.9
Cc1cn(C2CC(O)C(CO)O2)c(=O)n(Cc2ccccc2)c1=O (centres undefined)	.	.	-9.4	-5.0	.
c1ccc2c(C3=NNC(=NC4CC4)SC3)c[nH]c2c1	86.9	3.5	-8.9	3.5	156.6*
C(=N\Nc1nc2ccccc2s1)/c1ccco1	40.6	5.4	-26.9	9.0	65.5*
CN1c2ccccc2C(O)=C(C(=S)Nc2ccc(Cl)cc2)S1(=O)=O	27.5	-1.9	-0.6	-5.1	59.9*
COc1cccc(N/C(SCc2cccc([N+](=O)[O-])c2)=C(/C#N)C(=O)NCc2cccs2)c1	25.4	-18.3	-11.7	-3.0	75.4*
COCC(C)n1c(SCC(=O)NC2CCCCC2)nc2ccccc2c1=O (centres undefined)	.	.	-0.1	-0.3	.
Nc1ccc(C23CC4CC(CC(O)(C4)C2)C3)cc1	-78.0*	-1.2	3.9	-7.5	-79.5
CC1(C(=O)O)CCC(C(=O)Nc2ccc(OC(F)(F)Cl)cc2)C1(C)C (centres undefined)	-5.4	.	-6.7	2.4	-2.8
Nc1ccc2nc(-c3ccccc3)[nH]c2c1	21.1	1.8	0.2	12.5	33.4
Cc1cccc(NC(=S)NCc2ccc3c(c2)OCO3)c1C	8.4	-2.0	3.0	-1.1	-2.9
CCc1ccc2nc(NC(=O)C3CSC4(C)CCC(=O)N34)sc2c1 (centres undefined)	14.4	.	9.9	-16.1	13.1
CCNC(=O)C1(C)CCN(C(=O)c2cccc(OC(C)=O)c2C)C1 (centres undefined)	.	.	-4.2	.	.
Nc1ccc2nc(-c3ccccn3)[nH]c2c1	-57.2*	1.6	-4.6	5.2	-55.0
SMILES	HSF1 inh	TLR4 MyD88 comp	NOD2-RIPK2 inh	TLR9-MyD88 inh	HSF1 activator
Clc1ccc2nc(N3CCCCC3)sc2c1	20.6	-15.1	-6.9	-3.1	55.5*
Cc1cccc(-c2nnc(C(C)Nc3cccc(C(=O)NC4CC4)c3)o2)c1 (centres undefined)	.	.	-8.7	2.6	.
CCc1ccc(N2CC(C(=O)N/N=C/c3cc([N+](=O)[O-])ccc3O)CC2=O)cc1 (centres undefined)	-55.1*	-4.3	6.6	.	-58.0
Cc1nnc(N2CCC(C(=O)N3CCCCC3)CC2)c2nn(-c3ccc(Cl)cc3)c(C)c12	1.9	.	0.6	-12.6	17.2
COc1ccc(C(=O)Nn2c(SCC(=O)NCc3ccccc3)nc3ccccc3c2=O)cc1	-60.7*	1.8	1.3	1.9	-67.8
CC(=O)N[C@@H](Cc1c[nH]c2ccccc12)C(=O)NCCc1ccc(S(N)(=O)=O)cc1	-6.3	.	5.5	-6.6	-19.2
